# From the supplement of paper PMC12532568
# Structures can show the parent of a compound that is named as a salt.
# Tested on: Danio rerio larvae Tg(actc1b:ZsGreen-LC3), 3 dpf
# Test: LC3 puncta relative area vs vehicle, with NH4Cl (autophagic flux) (log2 fold change); higher = more autophagy
# Details: 10 µM; treatment time 16 h; NH4Cl: + 100 mM, 4 h
# Description: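 Transgenic Tg(actc1b:ZsGreen-map1lc3) zebrafish larvae (2 dpf) were treated for 16 h with Tocris library compounds at 10 µM (n = 12 larvae per compound). Skeletal-muscle LC3 puncta area relative to body area was measured by high-content confocal imaging before and after 4 h of 100 mM NH4Cl (autophagic flux), normalised to vehicle (DMSO), and reported as log2 fold change.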
row,SMILES,LC3 puncta (log2)
1,N=C(N)S/C=C\C(=O)O [ZAPA sulfate],0.0813
2,NCC(O)(CS(=O)(=O)O)c1ccc(Cl)cc1 (stereo not given) [2-Hydroxysaclofen],0.449
3,NC(=O)c1cccc(N)c1 [3-Aminobenzamide],0.645
4,Brc1c(NC2=NCCN2)ccc2nccnc12,0.713
5,O=C1CC2(CCCC2)CC(=O)N1CCNCC1COc2ccccc2O1 (stereo not given),0.515
6,Cc1noc(NS(=O)(=O)c2ccc(N)cc2)c1C [Sulfisoxazole],0.483
7,c1ccc(CN(CC2=NCCN2)c2ccccc2)cc1 [Antazoline hydrochloride],0.684
8,Clc1cccc(Nc2nnc(-c3ccccc3)c3ccccc23)c1,0.446
9,CNCCCCOc1ccccc1Cc1ccccc1 [Bifemelane],0.532
10,O=C(O)C1=CCNCC1 [Isoguvacine hydrochloride],0.468
11,COc1ccc2[nH]c(I)c(CCNC(C)=O)c2c1 [2-Iodomelatonin],0.706
12,NC(=O)OCC(COC(N)=O)c1ccccc1 [Felbamate],-0.777
13,CC(C)NC[C@H](O)COc1ccc(CC(N)=O)cc1 [(S)-(-)-Atenolol],0.611
14,CCc1nc(N)nc(N)c1-c1ccc(Cl)cc1 [Pyrimethamine],0.578
15,CC(N)(Cc1ccc(O)c(O)c1)C(=O)O (stereo not given),0.209
16,CC(=O)N[C@@H](Cc1c[nH]c2ccccc12)C(=O)OCc1cc(C(F)(F)F)cc(C(F)(F)F)c1,0.108
17,CCCCCCN(CCCCCC)C(=O)Cc1c(-c2ccc(Cl)cc2)[nH]c2ccc(Cl)cc12,0.58
18,CC(=O)N[C@@H](CC(=O)N[C@@H](CCC(=O)O)C(=O)O)C(=O)O [Spaglumic acid],0.103
19,c1cc2c(cc1C1CCCCC1)c1c3n2CCNC3CCC1 (stereo not given) [Tetrindole mesylate],0.836
20,c1ccc2oc(C3=NCCN3)cc2c1 [2-BFI hydrochloride],-0.32

row,SMILES,LC3 puncta (log2)
1,O=C(OCCN1CCOCC1)C1(c2ccccc2)CCCCC1 [PRE-084 hydrochloride],0.339
2,Nc1nc2ccc(OC(F)(F)F)cc2s1 [Riluzole],0.631
3,NC(=O)CCCCn1ccc(NC(N)=NCC(F)(F)F)n1,0.72
4,O=C(O)CC/C=C\C[C@H]1CO[C@@H](c2ccccc2Cl)O[C@H]1c1ccccc1O,-0.012
5,Cc1ccc2c(c1)c1c3n2CCNC3CCC1 (stereo not given) [Pirlindole mesylate],0.527
6,CC(C)(Oc1ccc(Cl)cc1)C(=O)O [Clofibric acid],0.77
7,CC(CCc1ccc(O)cc1)NCCc1ccc(O)c(O)c1 (stereo not given) [Dobutamine hydrochloride],0.472
8,CNC(=O)c1cc2c(cn1)[nH]c1ccccc12,0.446
9,O=C(O)C=C1CCCc2ccccc2C1O (stereo not given),-0.285
10,CC1=C(/C=C/C(C)=C/C=C/C(C)=C/C(=O)O)C(C)(C)CCC1 [Retinoic acid],1.64
11,COCCOC(=O)C1=C(C)NC(C)=C(C(=O)OC(C)C)C1c1cccc([N+](=O)[O-])c1 (stereo not given) [Nimodipine],0.885
12,O=C1c2ccccc2CCC1CNCCc1ccc(O)cc1 (stereo not given) [HEAT hydrochloride],0.616
13,O=C(O)c1cc(O)c2ccc(Cl)cc2n1 [7-Chlorokynurenic acid],0.316
14,O=C1CC2(CCCC2)CC(=O)N1CCCCNCC1COc2ccccc2O1 (stereo not given),-0.368
15,COc1cc(N)c(Cl)cc1C(=O)OCCCN1CCCCC1,0.449
16,CC(C(O)c1ccc(O)cc1)N1CCC(Cc2ccccc2)CC1 (stereo not given) [Ifenprodil hemitartrate],0.445
17,COc1ccccc1N1CCN(CC(O)COc2cccc3ccccc23)CC1 (stereo not given) [Naftopidil dihydrochloride],0.195
18,NS(=O)(=O)c1cc2c(cc1Cl)NC(C1CC3C=CC1C3)NS2(=O)=O (stereo not given) [Cyclothiazide],0.416
19,CN(C)CCCn1cc(C2=C(c3c[nH]c4ccccc34)C(=O)NC2=O)c2ccccc21,0.575
20,CSc1ccc2c(c1)C(N1CCN(C)CC1)Cc1ccccc1S2 (stereo not given) [Methiothepin maleate],-0.129
